# This is a sample that favours compounds with a hit; in the whole collection about 1.6% have one here.
# MLLE-PAM2 inh – blocks PAM2 peptide binding to the PABP1 MLLE domain; P11940; GST-MLLE / FITC-PAM2 fluorescence polarization; inhibition, % at 20 µM; actives 0.36% (n = 360,000); AID 588489; in the data active = inhibition above about 35%, passing the limit was not always enough;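 also: plate controls were DMSO wells with GST-MLLE for no effect and wells lacking GST-MLLE protein for full effect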
# PERK inh – human PERK inhibition, primary cell-based screen; Q9NZJ5; CHO PERK-DD fusion, SEAP luminescence translation reporter; inhibition, % at 5.6 µM; actives 0.17% (n = 220,000);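 active = inhibition above the mean inhibition of all tested compounds plus 3 SD, set separately per screening campaign, cut at about 2.9% in these data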;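 also: PERK kinase domain activated by AP20187 dimerizer at 100 nM; 0% = DMSO with dimerizer and 100% = rapamycin at 8.4 µM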
# eIF4E-4G inh – blocks eIF4E binding to eIF4G | TR-FRET eIF4E-eIF4GI(517-606) binding, 2 h | actives 0.37% (n = 220,000) | inhibition, % at 21.7 µM;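 active = inhibition above about 30%, limit read from the data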;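 also: 0% = full FRET control wells and 100% = background wells lacking eIF4GI fragment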
# eIF4H inh – inhibitors of RNA binding by human eIF4H | eIF4H fluorescence polarization binding assay | actives 0.94% (n = 290,000) | Q15056 | inhibition, % at 35 µM | AID 2012;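 also: calls also rest on retests at 20 µM and on dose response follow-up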
# PABP polyA inh – blocks human PABP binding to poly(A) RNA; fluorescence polarization; calls only at 35 µM; actives 1% (n = 290,000); AID 2014;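 also: calls also rest on retests at 20 µM and on dose response follow-up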
# * = called active by the depositor; i = inactive; · = no result given; + = active, no number; [ ] = dose if it differs, or a comment. Unless noted, no rule for the calls is given here.
SMILES,MLLE-PAM2 inh,PERK inh,eIF4E-4G inh,eIF4H inh,PABP polyA inh
O=C(O)c1ccc(NCc2ccncc2)cc1,-10,2,-1,5,i
C/C(=N\NC(=O)c1ccc(NS(=O)(=O)c2cccs2)cc1)c1cccs1,-3,1,2,+,+
O=C(Oc1ccc(-n2cnnn2)cc1)c1ccccc1,-6,1,2,71*,i
Cc1c(NC(=O)C(C)OC(=O)COc2ccc(C#N)cc2)c(=O)n(-c2ccccc2)n1C (centres undefined),-10,·,·,·,·
Cc1cccc(S(=O)Cc2ccc(C(=O)N3CCOCC3)o2)c1 (centres undefined),5,·,·,-5,i
Cc1ccccc1Cn1cccc1/C=C1/C(=N)N2C=CSC2=NC1=O,-45,-2,-1,66*,+
O=C(O)c1ccc(NS(=O)(=O)c2ccc3c(c2)C2C=CCC2C(c2ccccc2F)N3)cc1 (centres undefined),-13,1,13,97,+
O=c1cc(-c2ccc(Br)cc2)[nH][nH]1,16,2.9*,-2,-3,i
N#Cc1ccccc1OCC(=O)OCC(=O)NC1CCS(=O)(=O)C1 (centres undefined),0,·,·,·,·
CCOC(=O)N/N=C/C=C/c1ccccc1[N+](=O)[O-],-13,1,-1,11,i
Cc1cc(=O)oc2cc(OCC(=O)Nc3ccc(N4CCC(C)CC4)cc3)ccc12,-11,·,·,70,i
O=C(O)CN1C(=O)/C(=C2\SC(=S)N(C(Cc3ccccc3)C(=O)O)C2=O)c2ccccc21 (centres undefined),39*,·,·,5,i
Cc1cccc(N=C2NC(=O)/C(=C/c3cccn3C)S2)c1C,-62,-1,1,6,i
Fc1cc(Cl)cc2ccc(-c3ccccc3)nc12,0,·,·,·,·
Cc1ccc2c(c1)c(C)cc(=O)n2CCC(=O)O,8,0,11,88*,i
Cc1ccc(C2(C(F)(F)F)NC(=O)N3CCCN=C3S2)cc1 (centres undefined),-6,1,4,-12,i
CCCN1CCN(C(=O)CCCNC(=O)Cn2cnc3sc(C)c(C)c3c2=O)CC1,6,0,36*[fluorescence artefact?],-11,i
CCCn1ncc(C(=O)NC2CCCN(Cc3ccc(Cl)cc3)C2)c1C (centres undefined),-13,·,·,-5,i
Nc1nn(S(=O)(=O)c2ccccc2)cc1-c1cccc([N+](=O)[O-])c1,10,-1,-2,+,+
CCOC(=O)Cc1cc(=O)c2c(=O)n(-c3ccccc3)[nH]c2[nH]1,-8,1,5,6.0*,+
O=C(O)CC(C(=O)O)N1C(=O)/C(=C/C=C/c2ccco2)SC1=S (centres undefined),7,2,32*,100*,+
Nc1c(S(=O)(=O)c2ccccc2)c2nc3ccccc3nc2n1/N=C/c1ccco1,-36,0,0,64,+
O=c1cnn([C@@H]2O[C@H](CO)[C@@H](O)[C@H]2O)c(=O)[nH]1,0,1,94*,-6,i
Cn1cc(Cl)c(C(=O)OCC(=O)Nc2ccc(S(N)(=O)=O)cc2)n1,-3,·,·,-10,i
CC(NC(=O)CSc1nnc(CC(=O)Nc2ccc(Cl)c(Cl)c2)n1C)c1ccccc1 (centres undefined),-84,1,43*[fluorescence artefact?],9,i
SMILES,MLLE-PAM2 inh,PERK inh,eIF4E-4G inh,eIF4H inh,PABP polyA inh
COc1cccc(NC(=S)NC(=O)/C=C/c2ccco2)c1,-6,·,·,41,i
O=C(/C=C/c1cccs1)c1cc(Cl)ccc1O,16,1,2,-8,i
CCOC(=O)NC1Cc2ccccc2C1Sc1ccccn1 (centres undefined),7,·,·,-6,i
Nc1nc(Sc2c([N+](=O)[O-])cc(C(F)(F)F)cc2[N+](=O)[O-])n[nH]1,39*,1,-2,7,i
CCC(c1nnnn1Cc1ccc(F)cc1)N(CCCO)Cc1cc2cc3c(cc2[nH]c1=O)OCO3 (centres undefined),45*,0,4,10,i
C[n+]1ccccc1/C=C/c1ccc([N+](=O)[O-])cc1,-103,·,·,-1,i
O=C(O)c1c[nH]c2ccc([N+](=O)[O-])cc2c1=O,4,·,·,·,·
CCN(CC)C(=O)CSc1nc2cc3c(cc2c(=O)n1CCCCCC(=O)NCc1ccc(OC)cc1)OCO3,6,1,8,-10,i
O=C1OC(c2cccs2)=N/C1=C\c1ccc(-c2ccccc2Cl)o1,-98,0,0,-12,i
C[N+]1(CC(=O)OCCCc2ccccc2)CCCCC1,-127,1,17,1,+

# Screening results deposited in PubChem BioAssay by several laboratories.
